# Data taken from PubChem BioAssay AID1159580 (chemical genetic matrix, 2015).
# About 2,000 (36%) of roughly 5,500 compounds were called active. Roughly 18% stayed inconclusive and do not appear here. The list shows a part of the results. Unmarked numbers belong to inactive results. Cut-off read from the data, not from the text of the source: active = normalized growth mostly below about 0.91 (no sharp cut-off); inconclusive = no clear call, values can overlap the other calls; inactive = mostly above about 0.92.
# Assay: chemical genetic growth profiling, strain panel (AID 1159580);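 note: tested at 20 µM; growth read once vehicle control cultures reached saturation at 30 °C; 1 = growth at the plate median or of vehicle wells; lower values mean less growth of the strain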
# Details: growth OD
structure (smiles),measurement,setting,value
CCCCC(CC)CN1CN(CC(CC)CCCC)CC(C)(N)C1 (centres undefined),normalized growth,"S. cerevisiae deletion strains, locus YJR043C, strain POL32, stronger effect = lower value",0.37 (active)
same,normalized growth,"S. cerevisiae deletion strains, locus YJR075W, strain HOC1, stronger effect = lower value",0.372 (active)
same,normalized growth,"S. cerevisiae deletion strains, locus YKL009W, strain mrt4, stronger effect = lower value",0.939
same,normalized growth,"S. cerevisiae deletion strains, locus YKL068W, stronger effect = lower value",1.01
same,normalized growth,"S. cerevisiae deletion strains, locus YKL085W, strain MDH1 (second series), stronger effect = lower value",0.994
same,normalized growth,"S. cerevisiae deletion strains, locus YKL085W, strain MDH1, stronger effect = lower value",0.994
same,normalized growth,"S. cerevisiae deletion strains, locus YKL160W, strain elf1, stronger effect = lower value",0.373 (active)
same,normalized growth,"S. cerevisiae deletion strains, locus YKL190W, strain CNB1, stronger effect = lower value",0.445 (active)
same,normalized growth,"S. cerevisiae deletion strains, locus YKR001C, strain vps1, stronger effect = lower value",0.0669 (active)
same,normalized growth,"S. cerevisiae deletion strains, locus YKR026C, strain gcn3, stronger effect = lower value",0.059 (active)
same,normalized growth,"S. cerevisiae deletion strains, locus YKR091W, strain srl3, stronger effect = lower value",0.0561 (active)
same,normalized growth,"S. cerevisiae deletion strains, locus YLL001W, strain dnm1, stronger effect = lower value",0.0613 (active)
same,normalized growth,"S. cerevisiae deletion strains, locus YLL026W, stronger effect = lower value",0.0554 (active)
same,normalized growth,"S. cerevisiae deletion strains, locus YLL041C, strain sdh2, stronger effect = lower value",0.0528 (active)
same,normalized growth,"S. cerevisiae deletion strains, locus YLR027C, strain aat2, stronger effect = lower value",0.0535 (active)
same,normalized growth,"S. cerevisiae deletion strains, locus YLR039C, strain RIC1, stronger effect = lower value",0.352 (active)
same,normalized growth,"S. cerevisiae deletion strains, locus YLR058C, strain SHM2, stronger effect = lower value",0.525 (active)
same,normalized growth,"S. cerevisiae deletion strains, locus YLR102C, strain apc9, stronger effect = lower value",0.832 (active)
same,normalized growth,"S. cerevisiae deletion strains, locus YLR221C, strain rsa3, stronger effect = lower value",0.0576 (active)
same,normalized growth,"S. cerevisiae deletion strains, locus YLR258W, strain gsy2, stronger effect = lower value",0.0568 (active)
same,normalized growth,"S. cerevisiae deletion strains, locus YLR262C, strain YPT6 (second series), stronger effect = lower value",0.0741 (active)
same,normalized growth,"S. cerevisiae deletion strains, locus YLR262C, strain YPT6, stronger effect = lower value",0.269 (active)
same,normalized growth,"S. cerevisiae deletion strains, locus YLR268W, strain sec22, stronger effect = lower value",0.484 (active)
same,normalized growth,"S. cerevisiae deletion strains, locus YLR320W, strain mms22, stronger effect = lower value",0.0732 (active)
same,normalized growth,"S. cerevisiae deletion strains, locus YLR330W, strain CHS5, stronger effect = lower value",0.437 (active)
same,normalized growth,"S. cerevisiae deletion strains, locus YLR342W, strain FKS1 (second series), stronger effect = lower value",0.254 (active)
same,normalized growth,"S. cerevisiae deletion strains, locus YLR342W, strain FKS1, stronger effect = lower value",0.0622 (active)
same,normalized growth,"S. cerevisiae deletion strains, locus YLR357W, strain rsc2, stronger effect = lower value",0.114 (active)
same,normalized growth,"S. cerevisiae deletion strains, locus YLR370C, strain arc18, stronger effect = lower value",0.0656 (active)
same,normalized growth,"S. cerevisiae deletion strains, locus YLR371W, strain rom2, stronger effect = lower value",0.23 (active)
same,normalized growth,"S. cerevisiae deletion strains, locus YLR384C, strain iki3, stronger effect = lower value",0.0552 (active)
same,normalized growth,"S. cerevisiae deletion strains, locus YLR418C, strain cdc73, stronger effect = lower value",0.153 (active)
same,normalized growth,"S. cerevisiae deletion strains, locus YML016C, strain PPZ1, stronger effect = lower value",0.743 (active)
same,normalized growth,"S. cerevisiae deletion strains, locus YML032C, strain rad52, stronger effect = lower value",0.407 (active)
same,normalized growth,"S. cerevisiae deletion strains, locus YML120C, strain ndi1, stronger effect = lower value",0.0565 (active)
same,normalized growth,"S. cerevisiae deletion strains, locus YML124C, strain tub3, stronger effect = lower value",0.692 (active)
same,normalized growth,"S. cerevisiae deletion strains, locus YMR058W, strain fet3, stronger effect = lower value",0.0601 (active)
same,normalized growth,"S. cerevisiae deletion strains, locus YMR078C, strain ctf18, stronger effect = lower value",0.802 (active)
same,normalized growth,"S. cerevisiae deletion strains, locus YMR125W, strain sto1, stronger effect = lower value",0.0743 (active)
same,normalized growth,"S. cerevisiae deletion strains, locus YMR129W, stronger effect = lower value",0.0564 (active)
same,normalized growth,"S. cerevisiae deletion strains, locus YMR205C, strain PFK2, stronger effect = lower value",0.0816 (active)
same,normalized growth,"S. cerevisiae deletion strains, locus YMR223W, strain ubp8, stronger effect = lower value",0.316 (active)
same,normalized growth,"S. cerevisiae deletion strains, locus YMR231W, strain pep5, stronger effect = lower value",0.0615 (active)
same,normalized growth,"S. cerevisiae deletion strains, locus YMR263W, strain SAP30, stronger effect = lower value",0.489 (active)
same,normalized growth,"S. cerevisiae deletion strains, locus YMR307W, strain GAS1, stronger effect = lower value",0.162 (active)
same,normalized growth,"S. cerevisiae deletion strains, locus YNL067W, strain RPL9B, stronger effect = lower value",0.605 (active)
same,normalized growth,"S. cerevisiae deletion strains, locus YNL071W, strain lat1, stronger effect = lower value",0.058 (active)
same,normalized growth,"S. cerevisiae deletion strains, locus YNL128W, strain TEP1, stronger effect = lower value",0.288 (active)
same,normalized growth,"S. cerevisiae deletion strains, locus YNL153C, strain GIM3, stronger effect = lower value",0.356 (active)
same,normalized growth,"S. cerevisiae deletion strains, locus YNL209W, strain ssb2, stronger effect = lower value",0.0575 (active)
same,normalized growth,"S. cerevisiae deletion strains, locus YNL233W, strain BNI4, stronger effect = lower value",0.26 (active)
same,normalized growth,"S. cerevisiae deletion strains, locus YNL248C, strain rpa49, stronger effect = lower value",0.0852 (active)
same,normalized growth,"S. cerevisiae deletion strains, locus YNL250W, strain rad50, stronger effect = lower value",1.01
same,normalized growth,"S. cerevisiae deletion strains, locus YNL271C, strain bni1, stronger effect = lower value",0.997
same,normalized growth,"S. cerevisiae deletion strains, locus YNL298W, strain CLA4, stronger effect = lower value",1.01
same,normalized growth,"S. cerevisiae deletion strains, locus YNL307C, strain MCK1, stronger effect = lower value",0.262 (active)
same,normalized growth,"S. cerevisiae deletion strains, locus YNL322C, strain KRE1 (second series), stronger effect = lower value",0.0601 (active)
same,normalized growth,"S. cerevisiae deletion strains, locus YNL322C, strain KRE1, stronger effect = lower value",0.336 (active)
same,normalized growth,"S. cerevisiae deletion strains, locus YNR049C, strain mso1, stronger effect = lower value",0.0593 (active)
same,normalized growth,"S. cerevisiae deletion strains, locus YNR052C, strain pop2, stronger effect = lower value",0.0951 (active)
same,normalized growth,"S. cerevisiae deletion strains, locus YOL006C, strain TOP1, stronger effect = lower value",0.196 (active)
same,normalized growth,"S. cerevisiae deletion strains, locus YOL012C, strain htz1",0.192
same,normalized growth,"S. cerevisiae deletion strains, locus YOL147C, strain pex11, stronger effect = lower value",0.497 (active)
same,normalized growth,"S. cerevisiae deletion strains, locus YOR001W, strain rrp6, stronger effect = lower value",0.0714 (active)
same,normalized growth,"S. cerevisiae deletion strains, locus YOR061W, strain CKA2, stronger effect = lower value",0.583 (active)
same,normalized growth,"S. cerevisiae deletion strains, locus YOR069W, strain VPS5, stronger effect = lower value",0.736 (active)
same,normalized growth,"S. cerevisiae deletion strains, locus YOR070C, strain gyp1, stronger effect = lower value",0.0567 (active)
same,normalized growth,"S. cerevisiae deletion strains, locus YOR080W, strain dia2, stronger effect = lower value",0.0601 (active)
same,normalized growth,"S. cerevisiae deletion strains, locus YOR083W, strain WHI5, stronger effect = lower value",0.0602 (active)
same,normalized growth,"S. cerevisiae deletion strains, locus YOR106W, strain vam3, stronger effect = lower value",0.0665 (active)
same,normalized growth,"S. cerevisiae deletion strains, locus YOR136W, strain idh2, stronger effect = lower value",0.607 (active)
same,normalized growth,"S. cerevisiae deletion strains, locus YOR144C, strain elg1, stronger effect = lower value",0.662 (active)
same,normalized growth,"S. cerevisiae deletion strains, locus YOR184W, strain ser1, stronger effect = lower value",0.325 (active)
same,normalized growth,"S. cerevisiae deletion strains, locus YOR265W, strain rbl2, stronger effect = lower value",0.0536 (active)
same,normalized growth,"S. cerevisiae deletion strains, locus YOR270C, strain vph1, stronger effect = lower value",0.0981 (active)
same,normalized growth,"S. cerevisiae deletion strains, locus YOR290C, strain snf2, stronger effect = lower value",0.0607 (active)
same,normalized growth,"S. cerevisiae deletion strains, locus YOR316C, strain cot1, stronger effect = lower value",0.863 (active)
same,normalized growth,"S. cerevisiae deletion strains, locus YPL051W, strain arl3, stronger effect = lower value",0.0603 (active)
same,normalized growth,"S. cerevisiae deletion strains, locus YPL055C, strain LGE1, stronger effect = lower value",0.189 (active)
same,normalized growth,"S. cerevisiae deletion strains, locus YPL078C, strain atp4, stronger effect = lower value",0.0642 (active)
same,normalized growth,"S. cerevisiae deletion strains, locus YPL106C, strain sse1, stronger effect = lower value",0.0997 (active)
same,normalized growth,"S. cerevisiae deletion strains, locus YPL240C, strain hsp82, stronger effect = lower value",0.0539 (active)
same,normalized growth,"S. cerevisiae deletion strains, locus YPL241C, strain CIN2, stronger effect = lower value",0.733 (active)
same,normalized growth,"S. cerevisiae deletion strains, locus YPR119W, strain clb2, stronger effect = lower value",0.627 (active)
same,normalized growth,"S. cerevisiae deletion strains, locus YPR141C, strain kar3, stronger effect = lower value",1.01
same,normalized growth,"S. cerevisiae deletion strains, locus YPR163C, strain tif3, stronger effect = lower value",0.178 (active)
same,normalized growth,"S. cerevisiae deletion strains, locus YPR167C, strain met16, stronger effect = lower value",0.533 (active)
same,normalized growth,"S. cerevisiae deletion strains, strain wtn01, stronger effect = lower value",0.425 (active)
same,normalized growth,"S. cerevisiae strains, strain wild type, stronger effect = lower value",0.21 (active)
